Measured values from PubChem BioAssay.
Active and inactive are the calls of the source.

Key:
[1] = compounds binding Alexa647 anti-His antibody – biochemical, small-molecule microarray, 635 nm fluorescence, artefact control for SMM control protein annotation, primary screen (AID 1128); settings: higher = more signal;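 also: score merges feature fluorescence with signal-to-noise for each printed compound spot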
[2] = test system: Human papillomavirus type 1a E7 protein (residues 1-88); test: HPV1a E7 small-molecule binders, primary screen, biochemical, small-molecule microarray, residues 1-88, 635 nm (AID 1129); settings: small-molecule microarray binding, fluorescence 635 nm; higher = more signal
[3] = biological target: Focal adhesion kinase 1 (Homo sapiens) (UniProt Q05397); test: PTK2 protein binding on printed compound slides – biochemical, small-molecule microarray, 635/667 nm fluorescence, BSA, DTT, primary screen (AID 1130); settings: 635 nm fluorescence, higher = more signal;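 also: composite of spot emission at 667 nm and signal to noise over triplicate slides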
Focal adhesion kinase 1 (Homo sapiens), sequence (Q05397 whole entry, looked up): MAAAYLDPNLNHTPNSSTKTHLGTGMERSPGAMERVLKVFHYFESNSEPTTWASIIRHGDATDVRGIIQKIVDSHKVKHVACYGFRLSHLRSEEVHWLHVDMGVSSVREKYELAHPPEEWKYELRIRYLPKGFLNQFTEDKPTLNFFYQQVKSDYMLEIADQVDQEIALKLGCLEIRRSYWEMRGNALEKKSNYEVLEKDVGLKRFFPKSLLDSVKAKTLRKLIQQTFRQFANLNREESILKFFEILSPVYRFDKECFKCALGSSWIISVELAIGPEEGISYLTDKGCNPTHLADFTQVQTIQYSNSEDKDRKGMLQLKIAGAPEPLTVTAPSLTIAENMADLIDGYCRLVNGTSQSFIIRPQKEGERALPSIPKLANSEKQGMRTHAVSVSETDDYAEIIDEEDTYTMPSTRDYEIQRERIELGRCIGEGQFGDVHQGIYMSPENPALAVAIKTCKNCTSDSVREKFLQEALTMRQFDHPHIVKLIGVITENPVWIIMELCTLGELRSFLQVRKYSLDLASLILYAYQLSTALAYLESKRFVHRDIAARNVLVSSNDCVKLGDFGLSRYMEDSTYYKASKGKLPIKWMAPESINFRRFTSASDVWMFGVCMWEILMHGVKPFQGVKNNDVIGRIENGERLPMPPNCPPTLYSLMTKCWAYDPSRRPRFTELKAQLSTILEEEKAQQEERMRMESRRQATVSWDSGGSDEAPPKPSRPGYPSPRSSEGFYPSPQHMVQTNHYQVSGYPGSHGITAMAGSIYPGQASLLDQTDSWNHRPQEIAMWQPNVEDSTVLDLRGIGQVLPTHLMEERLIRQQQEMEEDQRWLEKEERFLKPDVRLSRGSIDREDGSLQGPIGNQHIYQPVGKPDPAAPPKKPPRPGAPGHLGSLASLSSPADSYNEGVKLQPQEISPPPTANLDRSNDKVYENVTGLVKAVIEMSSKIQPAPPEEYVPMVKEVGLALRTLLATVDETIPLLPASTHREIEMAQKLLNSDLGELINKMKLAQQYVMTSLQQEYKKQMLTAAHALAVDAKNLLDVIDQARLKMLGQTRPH

[4] = test system: Fibrinogen (Alexa647-labelled); test: Alexa647-fibrinogen binding to printed small molecules – biochemical, small-molecule microarray, 635/667 nm fluorescence, artefact control for SMM control-protein annotation, profiling panel (AID 1131); settings: fibrinogen-A647 binding fluorescence, higher = more signal;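 also: z-score merges 667 nm fluorescence with per-spot signal-to-noise over triplicate slides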
[5] = biological target: Follistatin (Homo sapiens) (UniProt P19883); test: FST protein binding to printed compounds – biochemical, small-molecule microarray, 635/667 nm fluorescence, primary screen (AID 1132); settings: 635 nm fluorescence, higher = more signal
Follistatin (Homo sapiens), sequence (P19883 whole entry, looked up): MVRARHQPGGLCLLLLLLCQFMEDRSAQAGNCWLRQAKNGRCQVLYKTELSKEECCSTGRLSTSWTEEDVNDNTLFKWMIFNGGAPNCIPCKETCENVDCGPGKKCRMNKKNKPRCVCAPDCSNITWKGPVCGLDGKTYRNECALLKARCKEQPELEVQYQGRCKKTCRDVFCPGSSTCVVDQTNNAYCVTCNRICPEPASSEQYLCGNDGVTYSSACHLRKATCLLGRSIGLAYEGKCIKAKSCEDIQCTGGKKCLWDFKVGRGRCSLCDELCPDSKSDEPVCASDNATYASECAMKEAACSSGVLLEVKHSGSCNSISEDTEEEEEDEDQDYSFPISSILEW

[6] = biological target: Fibroblast growth factor 2 (Homo sapiens) (UniProt P09038); test: basic fibroblast growth factor binding to printed compounds – biochemical, small-molecule microarray, 635/667 nm fluorescence, primary screen (AID 1133); settings: FGF2, fluorescence 635/667, higher = more signal
Fibroblast growth factor 2 (Homo sapiens), sequence (P09038 whole entry, looked up): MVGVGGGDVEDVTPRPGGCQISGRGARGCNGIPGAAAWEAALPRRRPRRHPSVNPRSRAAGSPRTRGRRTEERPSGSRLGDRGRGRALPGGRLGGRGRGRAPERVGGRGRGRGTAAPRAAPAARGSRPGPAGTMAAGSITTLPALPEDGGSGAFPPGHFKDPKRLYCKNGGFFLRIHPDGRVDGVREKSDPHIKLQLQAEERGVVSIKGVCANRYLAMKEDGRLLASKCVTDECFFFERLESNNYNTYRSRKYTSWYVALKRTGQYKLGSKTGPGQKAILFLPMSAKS

[7] = JC-1 mitochondrial potential readout, lung cancer cells – cell-based, A549, JC-1 fluorescence, basal, 24 h, 100 nL, profiling panel (AID 1138); settings: higher = more signal;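 also: A549 lung adenocarcinoma cells under basal conditions with no added stimulus; test concentration not given here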
Lefty1 = Lefty1 protein binding to printed compounds – biochemical, small-molecule microarray, 635/667 nm fluorescence, primary screen (AID 1139); settings: fluorescence 635/667, higher = more signal
[8] = test system: wheat germ agglutinin (Triticum aestivum), Alexa647-labelled; test: Alexa647-WGA lectin binding to printed small molecules – biochemical, small-molecule microarray, 635/667 nm fluorescence, artefact control for SMM control-protein annotation, profiling panel (AID 1140); settings: WGA-A647 binding, 635 nm fluorescence, higher = more signal;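 also: score merges 667 nm feature emission with signal to noise over triplicate slides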
[9] = biological target: Luciferin 4-monooxygenase (Photinus pyralis) (UniProt P08659); test: inhibition of purified Photinus pyralis luciferase – biochemical, luminescence, purified enzyme, 2006 set, primary screen (AID 1141); settings: purified firefly luciferase, SteadyGlo luminescence, 30 min; higher = more signal, called active from +8 up or from −8 down;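 also: cell-free assay with purified firefly luciferase at 100 ng per well in PBS; test concentration not given here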
Luciferin 4-monooxygenase (Photinus pyralis), sequence (P08659 whole entry, looked up): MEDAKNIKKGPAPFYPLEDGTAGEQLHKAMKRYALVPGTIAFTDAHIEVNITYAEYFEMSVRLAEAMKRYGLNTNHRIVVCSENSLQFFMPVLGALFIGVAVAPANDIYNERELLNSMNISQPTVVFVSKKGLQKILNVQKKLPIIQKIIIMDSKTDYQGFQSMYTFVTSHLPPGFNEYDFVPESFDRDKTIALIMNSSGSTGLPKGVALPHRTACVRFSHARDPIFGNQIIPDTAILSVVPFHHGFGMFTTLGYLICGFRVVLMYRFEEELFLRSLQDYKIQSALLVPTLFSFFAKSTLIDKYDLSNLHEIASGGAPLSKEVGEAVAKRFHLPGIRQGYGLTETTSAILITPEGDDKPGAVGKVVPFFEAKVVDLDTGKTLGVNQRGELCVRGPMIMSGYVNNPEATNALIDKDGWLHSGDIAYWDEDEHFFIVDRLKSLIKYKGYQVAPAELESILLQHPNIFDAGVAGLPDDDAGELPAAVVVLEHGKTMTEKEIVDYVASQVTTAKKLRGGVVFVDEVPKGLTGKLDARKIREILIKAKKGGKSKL

Row | Compound | composite z-score [1] | composite z-score [2] | composite z-score [3] | composite z-score [4] | composite z-score [5] | composite z-score [6] | z-score [7] | composite z-score (Lefty1) | composite z-score [8] | z-score [9]
1 | Cc1ccc(S[C@]2(C(=O)NC(C)C)CC(=O)N(Cc3cc(C(F)(F)F)cc(C(F)(F)F)c3)[C@@H]2c2ccc(CO)cc2)cc1 | -0.254 | -0.629 | -0.734 | -0.983 | -1.33 | -0.977 | 0.605 | -0.67 | 0.0491 | -0.222 (inactive)
2 | C=CC[C@@H](OC(=O)Nc1ccc(SC)cc1)c1ccc(O)c(F)c1 | 2.11 | 0.57 | 0.274 | 0.221 | 1.06 | 1.11 | -1.12 | 0.394 | 0.904 | -3.58 (inactive)
3 | CCOC(=O)C[C@H]1[C@H](OC(=O)c2cc3ccccc3oc2=O)[C@@H](NC(=O)c2ccc3ccccc3n2)c2cc(OCCCO)ccc2N1C(=O)Cc1ccc(OC)cc1 | 0.357 | 1.18 | 0.277 | 0.953 | 1.06 | 0.509 | 0.57 | 1.06 | 0.275 | 0.798 (inactive)
4 | Cc1ccc(F)cc1S(=O)(=O)N[C@@H]1CCN(Cc2ccc(Br)cc2)C1 | -0.325 | -0.464 | -0.408 | 0.79 | 0.639 | 0.677 | 1.47 | 0.983 | 0.124 | -0.457 (inactive)
5 | CC(C)C(CO)N1C(=O)[C@@H]2[C@H]3C(=O)OCC=C[C@H]3OC23C=CCN(c2ccc(Cl)cc2)C(=O)[C@@H]13 (stereo not given in full) | -1.82 | -1.22 | -0.265 | -0.934 | -0.728 | -0.794 | 1.05 | -0.712 | -0.928 | -0.469 (inactive)
6 | CCOC(=O)C[C@H]1[C@H](OC(=O)c2ccc(C(=O)c3ccccc3)cc2)[C@@H](NC(=O)c2ccc(-c3ccccc3)cc2)c2cc(OCCCO)ccc2N1C(=O)Cc1ccc(OC)cc1 | 0.0658 | 0.556 | 0.0784 | 0.544 | 0.51 | -0.205 | 0.967 | 0.374 | 0.223 | 0.408 (inactive)
7 | Cc1ccc(S[C@]2(C(=O)NCc3ccccc3)CC(=O)N(C3CCCCC3)[C@@H]2c2ccc(CO)cc2I)cc1 | 0.731 | 0.872 | 0.25 | 0.773 | 0.382 | 0.904 | 1.3 | -0.0294 | 0.68 | -0.421 (inactive)
8 | CCCCC(CC)C(O)C1C=CC2C(=O)N(c3ccccc3)C(=O)C2N1Nc1ccccc1F (stereo not given) | 2.22 | 1.2 | 0.1 | -0.209 | 0.729 | -0.315 | -1.04 | 0.276 | 0.357 | 1.61 (inactive)
9 | CC1CC/C=C\[C@H]2OC34C=CCN(c5ccc(Cl)cc5)C(=O)[C@H]3N(C(C)CO)C(=O)[C@]4(C)C2C(=O)O1 (stereo not given in full) | -0.984 | -1.5 | -0.177 | -0.173 | -0.954 | -1.06 | 0.798 | -0.847 | 0.429 | -1.14 (inactive)
10 | CCOC(=O)C[C@H]1[C@H](OC(=O)c2ccc(C(=O)c3ccccc3)cc2)[C@@H](NC(=O)c2ccc3ccccc3n2)c2cc(OCCCO)ccc2N1C(=O)Cc1ccc(OC)cc1 | -0.249 | 0.656 | 0.0555 | 0.692 | 0.259 | 0.52 | -0.44 | 0.208 | 0.207 | 0.541 (inactive)
11 | C=CCC(OC(C)=O)[C@@H]1[C@@H](N(Cc2cc3ccccc3o2)C(=O)Cc2ccc(F)cc2)c2cc(OCCCO)ccc2N1C(=O)Cc1ccc2ccccc2c1 (stereo not given in full) | -0.748 | -0.682 | -0.308 | 0.397 | 0.0648 | -0.408 | 1.75 | -0.0725 | -0.286 | -0.826 (inactive)
12 | O=C1C2C=CC(C(O)C3CC=CCC3)N(Nc3ccccc3)C2C(=O)N1c1ccccc1 (stereo not given) | 0.41 | 1.21 | 1.17 | 0.944 | 1.27 | 0.119 | -1.15 | 0.135 | 0.458 | -0.313 (inactive)
13 | NC(=O)[C@@]1(Cc2ccccc2)COC(c2ccc(OCCCO)cc2)=N1 | 1.19 | -0.974 | 0.0264 | -0.979 | -0.0248 | 0.387 | -0.244 | 0.0016 | 0.523 | -4.28 (inactive)
14 | O=C(c1ccccc1)N1C(=O)[C@]2(Cc3ccccc31)N=C(c1ccc(OCCCO)cc1)O[C@@H]2c1ccccc1 | 1.87 | 1.23 | 0.677 | 0.965 | 1.24 | 0.944 | -2.12 | 0.764 | 0.305 | -1.33 (inactive)
15 | CN(C)c1ccc(C(O)C2C=CC3C(=O)NC(=O)C3N2Nc2ccccn2)cc1 (stereo not given) | 0.909 | 0.683 | 0.304 | 0.309 | 1.32 | 0.417 | 0.229 | 0.783 | 0.423 | -0.866 (inactive)
16 | CCOC(=O)C[C@H]1[C@H](OC(=O)c2ccccc2-c2ccccc2)[C@@H](NC(=O)c2ccc3ccccc3c2)c2cc(OCCCO)ccc2N1C(=O)c1ccccc1 | 1.49 | 0.844 | 0.288 | 0.609 | 0.91 | 1.08 | 1.04 | 0.868 | -0.0223 | -0.124 (inactive)
17 | COc1cc(OC)c(C(O)C2C=CC3C(=O)N(Cc4ccccc4)C(=O)C3N2n2cnnc2)cc1Br (stereo not given) | 2.21 | 1.17 | 0.381 | 0.973 | 1.03 | -0.148 | -1.08 | 0.363 | 1.02 | 0.647 (inactive)
18 | CCCCC(=C=CC[C@H](O)c1ccc(OCCO)cc1)CCO | -0.582 | 0.0547 | 0.0832 | -1.64 | -0.232 | -0.674 | 0.25 | 0.282 | 0.717 | -0.98 (inactive)
19 | NCCCCCNC(=O)[C@H]1C[C@H]2C(=O)N3CCC[C@H]3C(=O)N2[C@H]1c1cccc(OCCO)c1 | 3.3 | 0.987 | 0.0204 | 0.83 | 0.208 | -0.146 | -0.705 | -0.285 | 1.29 | -0.165 (inactive)
20 | COC(=O)[C@@]1(Cc2ccc(OC)cc2)[C@H]2c3cc(C(=O)N(C)C)n(Cc4ccc(OC(F)(F)F)cc4)c3C[C@H]2CN1C(=O)c1ccccc1 | -0.399 | 0.299 | 1.14 | 0.808 | -0.295 | -0.555 | 0.517 | -0.878 | 0.0102 | 0.86 (inactive)
21 | COC(=O)[C@@]1(Cc2ccc(F)cc2)[C@H]2c3cc(C(=O)N4CCCC4)n(CCc4c[nH]c5ccccc45)c3C[C@H]2CN1C(=O)c1ccccc1 | 1.56 | 1.26 | 1.27 | 0.97 | 0.867 | 0.577 | 0.775 | -0.627 | 0.816 | 2.04 (inactive)
22 | Cc1ccc(S[C@]2(C(=O)NCC(F)(F)F)CC(=O)N(Cc3cc(C(F)(F)F)cc(C(F)(F)F)c3)[C@@H]2c2ccc(CO)cc2)cc1 | 1.86 | -1.33 | -0.237 | -1.09 | -0.192 | -0.897 | 0.0304 | -0.126 | -0.744 | -0.46 (inactive)
23 | C=CCN1Cc2ccccc2[C@@H]2OC(c3ccc(OCCCO)cc3)=N[C@]2(CC=C)C1=O | 2.25 | 1.15 | 0.68 | 0.542 | 1.49 | 1.57 | 2.5 | 1.2 | 0.667 | -1.91 (inactive)
24 | CCOC(=O)C1=CC[C@@H](c2ccccc2)N(S(=O)(=O)c2ccc(C)cc2)[C@H]1c1ccccc1 | 0.271 | 1.17 | 0.428 | 0.915 | -0.0842 | -0.486 | 2.45 | -0.381 | 0.991 | 1.16 (inactive)
25 | C=CCNC(=O)[C@H]1[C@@H]2C(=O)O[C@@H](c3ccccc3)[C@@H](c3ccccc3)N2[C@@H](c2ccccc2OCCO)[C@]12C(=O)N(C(=O)OCCOC)c1ccc(C#CC3(O)CCCCCC3)cc12 | 0.977 | 1.18 | 0.325 | 0.579 | 0.785 | 0.226 | -0.634 | 0.876 | 0.763 | -1.64 (inactive)
